Compounds with a hit are over-represented: about 5.7% of the library has one in this group of screens.
KB-3-1 cytotox – qHTS assay for MDR1-selective chemotherapeutics: Primary screen using the parental adenocarcinoma cell KB-3-1. KB-3-1 viability, CellTiter-Glo ATP luminescence, 72 h. Potency, µM (highest dose often 46.1 µM), usual class: cytotoxic. 1.4% of 400,000 active. AID 1347075, 2019; further: nearly all actives have a fitted effect of over 60% in size
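Cytotoxicity in the drug-sensitive parental line KB-3-1 was scored as loss of CellTiter-Glo luminescence following 72 h incubation with compound. Values come from curve fitting of normalized concentration-response data.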
KB-V1 cytotox – qHTS assay for MDR1-selective chemotherapeutics: Primary screen using the drug-selected MDR subline cells KB-V1; 3.4% of 400,000 active; AID 1347076, 2019; KB-V1 MDR cells viability, CellTiter-Glo, 72 h; Potency, µM (top dose mostly 46.1 µM), usual class: cytotoxic; further: nearly all actives have a fitted effect of over 60% in size
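Cells of the MDR subline KB-V1 are plated, dosed with compound at multiple concentrations, and incubated 72 h at 37 degrees C; CellTiter-Glo is then added and luminescence read after 10 min.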
HT1080-NT tox – qHTS for induction of synthetic lethality in tumor cells producing 2HG: qHTS for the HT-1080-NT fibrosarcoma cell line. HT-1080-NT fibrosarcoma viability, CellTiter-Glo ATP luminescence, 48 h. Potency, µM (top dose mostly 46.1 µM), most hits filed as cytotoxic. 1.6% of 360,000 active;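 further: NT is the 2HG producing partner of a matched IDH1 knockdown line; nearly all actives have a fitted effect of over 55% in size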
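HT-1080-NT fibrosarcoma cells (2HG-overproducing), 750 cells/well in RPMI with 5% FBS, dosed after 2 h and incubated 48 h at 37C. CellTiter-Glo luminescence normalized to DMSO and no-cell wells; concentration-response curves fitted and classed.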
HT1080 IDH1KD tx – qHTS for induction of synthetic lethality in tumor cells producing 2HG: qHTS for the HT-1080-IDH1KD cell line. HT-1080 IDH1 knockdown viability, ATP luminescence, 48 h. Potency, µM (titrated, usually from 46.1 µM), usual class: cytotoxic. 2% of 360,000 active. AID 686971, 2013
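In this qHTS, HT-1080 cells depleted of IDH1 are exposed for 48 h at 37 °C to compound titrations. Toxicity is scored from CellTiter-Glo luminescence, with DMSO as full viability and medium alone as none.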
Of the large screens only hits and unclear results are named; the others gave an inactive call. The call rests on the fitted dose curve; in most records, active means well fitted curve in the direction sought with a large enough effect; inconclusive means small, poorly fitted or top-dose-only effect, or another doubt; inactive means no such curve, though single readings can be large; an effect the other way counts as inactive or inconclusive.

Cc1ccc(S(=O)(=O)NCCC(=O)OCC(=O)N(Cc2ccccc2)C(C)(C)C)cc1	none
O=C(NCc1cccc(Cl)c1)c1cccc(OC2CCN(C(=O)C3CC3)CC2)c1	KB-3-1 cytotox 23µM, KB-V1 cytotox inconclusive, HT1080-NT tox inconclusive
O=C(c1ccc(F)cc1)n1nc(-c2cccnc2)nc1NCc1ccc(F)cc1	none (no result: HT1080-NT tox, HT1080 IDH1KD tx)
COc1ccc(N2CCN(C(=O)CCCOc3cc(=O)n(C)c4ccccc34)CC2)cc1	KB-V1 cytotox 8.2µM
Cc1ccccc1-c1cc2nc(NCCCN(C)C)n(C)c(=O)c2s1	HT1080-NT tox inconclusive, HT1080 IDH1KD tx inconclusive
COc1ccc(C(=O)C(OC(=O)c2ccccc2)c2ccccc2)cc1 (configuration not stated)	KB-V1 cytotox 13µM
O=c1[nH]c(-c2cccnc2)nc2sc(-c3ccccc3)cc12	KB-3-1 cytotox inconclusive, KB-V1 cytotox 2.9µM, HT1080-NT tox inconclusive, HT1080 IDH1KD tx 4.6µM
COc1ccc(C(=O)N/N=C/c2ccccn2)cc1OC	KB-V1 cytotox inconclusive
c1ccc2c(-c3cc(C4CCNCC4)[nH]n3)cccc2c1	KB-3-1 cytotox inconclusive, HT1080-NT tox 23µM, HT1080 IDH1KD tx 21µM
CC(NCc1ccc(S(N)(=O)=O)cc1)C(=O)N1CCc2ccccc21 (configuration not stated)	none
CCNC(=O)c1cc2c(c(-c3cccc(-c4ccccc4F)c3)n1)[C@@H](CCO)N(C(=O)CC)C2	KB-V1 cytotox inconclusive
CCn1cnc2c(cnn2-c2ccccc2)c1=O	KB-3-1 cytotox inconclusive, KB-V1 cytotox 10µM
CCc1ccccc1NC(=O)CSc1nnc(-c2cc(OC)c(OC)c(OC)c2)o1	none (no result: HT1080-NT tox, HT1080 IDH1KD tx)
COc1ccccc1NC(=O)C(=O)NCC1CCCN1S(=O)(=O)c1cccs1 (configuration not stated)	KB-V1 cytotox 4.6µM
CCN(Cc1ccccc1)c1ccc(/C=C/c2ccnc3ccccc23)cc1	none (no result: HT1080-NT tox, HT1080 IDH1KD tx)
CC(=O)c1ccc(OCc2cc(C(=O)N3CCC(c4ccncc4)CC3)no2)cc1	HT1080-NT tox 18µM, HT1080 IDH1KD tx 23µM
COc1ccc(C2NC(=S)NC3=C2CCCC3=C2SCCS2)cc1 (configuration not stated)	KB-3-1 cytotox inconclusive, HT1080-NT tox 9.2µM, HT1080 IDH1KD tx 6.5µM
CCCCCCCCN1C(=O)[C@H](CC(=O)NCCCC)C[C@@]2(C(=O)OC)CC(C)(C)CC=C12	KB-3-1 cytotox inconclusive, KB-V1 cytotox 21µM, HT1080-NT tox inconclusive, HT1080 IDH1KD tx inconclusive
COc1ccc(C)cc1NC(=O)NC(C)c1ccncc1 (configuration not stated)	none
c1ccc2c(c1)oc1c(N3CCOCC3)ncnc12	none
COc1ccc(OCC2c3cc(OC)c(OC)cc3CCN2C(=O)COc2ccc(Cl)cc2Cl)cc1 (configuration not stated)	none (no result: HT1080-NT tox, HT1080 IDH1KD tx)
O=[N+]([O-])c1ccc2[nH]c(=S)[nH]c2c1	none
O=C1NC(=Nc2ccc(Cl)cc2)SC1Cc1cc(Cl)ccc1Cl (configuration not stated)	KB-V1 cytotox 14.6µM
Cc1ccc2c(c1)C(=O)C(=O)N2Cc1ccccc1	KB-3-1 cytotox inconclusive
CCOC(=O)c1c(-c2ccccc2)csc1NC(=O)CSc1nnnn1C	HT1080-NT tox inconclusive, HT1080 IDH1KD tx 11µM
CCOC(=O)c1c(-c2ccc(C)cc2)csc1NC(=O)CCSc1nnc2ccccn12	KB-V1 cytotox 16µM
COc1ccc(OC)c(C2=Nn3c(nnc3-c3ccncc3)SC2)c1	HT1080-NT tox inconclusive
CCc1cccc(CC)c1NC(=S)NCCc1c(C)[nH]c2ccc(C)cc12	KB-3-1 cytotox 6.5µM, KB-V1 cytotox 5.8µM
CCN(CC)S(=O)(=O)c1cc(NC(=O)C(C)N(C)CC(=O)Nc2c(C)cccc2C)ccc1C (configuration not stated)	KB-3-1 cytotox inconclusive, KB-V1 cytotox 5.2µM
CC(NC(=O)C(Cc1ccccc1)N1C(=O)C2C3CCC(C3)C2C1=O)c1ccccc1 (configuration not stated)	KB-V1 cytotox 7.31µM
CCC(=O)OCCNc1cc(Sc2nccn2C)c2nonc2c1[N+](=O)[O-]	KB-3-1 cytotox inconclusive, HT1080-NT tox 15µM, HT1080 IDH1KD tx inconclusive
CCCCN(CC)Cc1ccc(CNS(=O)(=O)c2cc3c(cc2Cl)NC(=O)CO3)o1	none (no result: HT1080-NT tox, HT1080 IDH1KD tx)
O=C(NCCC1CCCCN1S(=O)(=O)c1cccs1)C(=O)Nc1ccccc1F (configuration not stated)	none
CCCCCCCCOC(=O)C1=C(C)Nc2nnnn2C1c1cccs1 (configuration not stated)	KB-3-1 cytotox inconclusive, KB-V1 cytotox 15µM, HT1080-NT tox inconclusive, HT1080 IDH1KD tx inconclusive
CCc1cccc(N2C(=O)CSC23C(=O)N(Cc2ccccc2F)c2ccccc23)c1 (configuration not stated)	KB-3-1 cytotox 21µM, KB-V1 cytotox 15µM (no result: HT1080-NT tox, HT1080 IDH1KD tx)
Cc1cccc(NC(=S)NC2CCCCCC2)c1C	KB-V1 cytotox 18µM
O=C(OCn1ncc(Cl)c(Cl)c1=O)c1cccc(C(F)(F)F)c1	KB-3-1 cytotox 4.61µM, KB-V1 cytotox inconclusive, HT1080-NT tox inconclusive, HT1080 IDH1KD tx 20.6µM
COc1ccccc1CNc1ccc(-c2nc(-c3ccncc3)no2)cc1[N+](=O)[O-]	none (no result: HT1080-NT tox, HT1080 IDH1KD tx)
Cc1ccc(NS(=O)(=O)c2ccc(NC(=O)c3cccs3)cc2)c(C)c1	none
CCNC(=S)N(Cc1cccs1)Cc1cc2cc(OCC)ccc2[nH]c1=O	KB-V1 cytotox 12µM
Cc1nc2sc(-c3ccccc3)cc2c(=O)[nH]1	KB-3-1 cytotox inconclusive, KB-V1 cytotox 16µM, HT1080-NT tox inconclusive, HT1080 IDH1KD tx inconclusive
COc1ccc2cc3cc(C(=O)Nc4cc(OC)c(OC)c(OC)c4)oc3nc2c1	none
COc1cccc(CNc2nc3c(-c4cccc(C)c4)nnn3c3ccccc23)c1	none (no result: HT1080-NT tox, HT1080 IDH1KD tx)
Cc1cc(S(=O)(=O)Nc2cc3c(cc2NCc2ccccc2)n(C)c(=O)n3C)ccc1F	KB-V1 cytotox 20.6µM (no result: HT1080-NT tox, HT1080 IDH1KD tx)
O=C(Nc1cccnc1)c1ccc(Br)s1	KB-V1 cytotox inconclusive, HT1080-NT tox inconclusive, HT1080 IDH1KD tx 10µM
Cc1cccc(N(C)C(=O)C2CCCN2S(=O)(=O)c2cccc3nsnc23)c1 (configuration not stated)	none
Cc1ccccc1OCCCCn1nnc2sc3c(c2c1=O)CCC(C)C3 (configuration not stated)	none (no result: HT1080-NT tox, HT1080 IDH1KD tx)
COc1cccc(C=C(C(C)=O)C(=O)c2ccccc2)c1	KB-3-1 cytotox inconclusive, KB-V1 cytotox inconclusive, HT1080-NT tox inconclusive, HT1080 IDH1KD tx 16.4µM
Cc1ccc2nc(NC(=O)CSc3nncc(=O)n3N)sc2c1	none
CCCNS(=O)(=O)c1ccc(CCC(=O)Nc2ccc3c(c2)OCCO3)cc1	none
O=C(c1nc(-c2ccc(Cl)cc2)n2c1CCCCC2)N1CCN(c2ccccc2F)CC1	KB-3-1 cytotox inconclusive (no result: HT1080-NT tox, HT1080 IDH1KD tx)

Screening data (PubChem BioAssay)
